Screens deposited in PubChem by National Center for Advancing Translational Sciences (NCATS).
NTMT1 inh: inhibitors of human N-terminal methyltransferase NTMT1. NTMT1 MTase-Glo SAH luminescence, purified enzyme. Potency, µM (top dose mostly 114 µM), without a hit: top-dose activity change, negative = inhibition, most hits filed as inhibitors. 2.5% of 59,000 active;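 note: potency is the fitted concentration of half-maximal effect; plate controls were DMSO vehicle for no effect and no enzyme for full effect; nearly all actives have a fitted effect of over 65% in size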
Target sequence (Q9BV86 whole entry, looked up): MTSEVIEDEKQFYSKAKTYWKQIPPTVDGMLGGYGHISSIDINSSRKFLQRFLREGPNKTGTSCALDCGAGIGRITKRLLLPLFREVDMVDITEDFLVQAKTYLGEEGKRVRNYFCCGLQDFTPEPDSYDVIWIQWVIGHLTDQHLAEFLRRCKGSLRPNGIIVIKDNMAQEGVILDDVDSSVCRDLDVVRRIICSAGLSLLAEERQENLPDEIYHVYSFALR
HTT prom inh: HTT promoter inhibition; HEK293 HTT promoter firefly luciferase reporter, 24 h; Potency, µM (series often up to 57.5 µM), inactives show top-dose activity change, negative = inhibition, usual class: inhibitors; 0.93% of 48,000 active; AID 1508623; note: potency is the fitted concentration of half-maximal effect; nearly all actives have a fitted effect of over 50% in size
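HEK293 luciferase promoter-reporter cells (2,500/well) plated 24 h, then compounds added at up to 57.5 uM final for 24 h at 37 °C. Firefly luminescence by Dual-Glo, normalized to vehicle (0%) and zero RLU (-100%).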
HTT-AS promoter: activators of huntingtin-antisense promoter activity; HEK293 HTT-AS promoter firefly luciferase reporter, 24 h; response scale: percent change from vehicle, -100% = no light; 0.24% of 48,000 active; Potency, µM (top dose mostly 57.5 µM), for the others: top-dose activity change, positive = activation, usual class: activators; note: potency is the fitted concentration of half-maximal effect; nearly all actives have a fitted effect of over 55% in size
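HEK293 cells carrying firefly luciferase reporters were seeded at 2,500 per well in Opti-MEM and cultured for 24 h. They were then treated with compounds at up to 57.5 uM final for 24 h at 37 degrees C before Dual-Glo luminescence readout.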
GPR32 ag: agonists of human resolvin D1 receptor DRV1 (GPR32); CHO-K1 GPR32 beta-arrestin PathHunter luminescence, 90 min; zero percent set by DMSO-only wells; activation, % at 76.9 µM; 2.5% of 48,000 active;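 active = activation of at least 60% and not above a set upper limit, about 1 call in 100 departs from these limits; inconclusive = activation of 40% to 60%, or above that upper limit; inactive = activation under 40%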; note: 0% is about no effect
Target sequence (O75388 whole entry, looked up): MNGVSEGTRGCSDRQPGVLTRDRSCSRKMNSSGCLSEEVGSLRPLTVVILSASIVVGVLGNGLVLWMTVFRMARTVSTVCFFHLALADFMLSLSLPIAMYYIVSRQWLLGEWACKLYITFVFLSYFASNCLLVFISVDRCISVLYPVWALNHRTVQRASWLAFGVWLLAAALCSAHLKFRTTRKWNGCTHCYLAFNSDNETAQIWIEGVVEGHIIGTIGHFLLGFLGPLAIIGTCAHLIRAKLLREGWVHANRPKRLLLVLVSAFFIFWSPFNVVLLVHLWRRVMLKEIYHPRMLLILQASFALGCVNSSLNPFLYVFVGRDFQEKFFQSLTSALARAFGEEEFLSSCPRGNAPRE
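PathHunter enzyme-fragment complementation, CHO-K1 GPR32 stable line; 2,500 cells/well, overnight attach; cpd 90 min 37 °C 5% CO2; detection reagent 1 h RT; chemiluminescence. DMSO = EC0.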
* marks the source's active call; other numbers are inactive results; ? = inconclusive; . = no result given; ! = not active in a repeat; [ ] = dose if it differs, or a comment. An excerpt weighted towards active compounds, which were near 4.6% of everything screened. Unless noted, calls come from the whole dose curve; as a rule, active = well fitted curve in the direction sought with a large enough effect; inconclusive = small, poorly fitted or top-dose-only effect, or another doubt; inactive = no such curve, though single readings can be large; an effect the other way counts as inactive or inconclusive.

SMILES	NTMT1 inh	HTT prom inh	HTT-AS promoter	GPR32 ag
COc1ccccc1-c1cc(Nc2cccc(CS(N)(=O)=O)c2)ncn1	35µM*	.	.	.
Nc1ccc(O)c([N+](=O)[O-])c1	35µM*	8%[116 µM]	?	-100
O=C(CSc1nc2ccccc2n1Cc1ccccc1F)NCc1ccccc1	3%	?	-18%	-10
Cc1nn(Cc2noc(C(=O)NCc3cccc(F)c3)n2)c(C)c1Br	11%	-10%	-13%	73*
CCN(CC)c1ccc(NC(=O)c2cccn2-c2nnc(N3CCCCC3)s2)c(C)c1	?	?	-30%	76*
O=c1oc2cc(O)ccc2cc1-c1nnc(Nc2ccccc2F)s1	50µM*	96%	?	6
COc1cc(OC)cc(-c2ccc3ncc4ccc(=O)n(-c5ccc(N6CCNCC6)c(C(F)(F)F)c5)c4c3c2)c1	43µM*	?	-34%	.
CC(=O)N[C@@H](CC(=O)O)C(=O)N[C@@H](CCC(=O)O)C(=O)N[C@H](C(=O)N[C@@H](CC(=O)O)C(=O)Nc1ccc2c(C)cc(=O)oc2c1)C(C)C	7%[57.5 µM]	.	.	.
O=C(CSc1nc(Nc2ccccc2)c2ccccc2n1)c1ccc(Cl)cc1	8%	-17%	-42%	108*
CCCCCn1c(=O)[nH]c2cc(C(=O)N3CCN(c4cccc(C)c4)C(C)C3)ccc2c1=O (stereo not given)	?	?	-57%	104*
COC(=O)c1c(C)oc2ccc(N(C(=O)c3ccncc3)S(=O)(=O)c3cc(C)c(C)cc3C)cc12	14%	13µM*	-60%	-1
C#C[C@]1(O)CC[C@H]2[C@@H]3CCC4=CC(=O)CC[C@@H]4[C@H]3CC[C@@]21C	?	7%	-7%	69*
CCn1c(=O)cc(OCC(=O)NCc2ccc(F)cc2Cl)c2ccccc21	-4%	-9%	7%[11.5 µM]	7
Cc1cn([C@H]2C[C@H](N[S+](=O)([O-])Cc3ccccc3)[C@@H](CO)O2)c(=O)[nH]c1=O	5%[57.5 µM]	.	.	.
COc1ccc(CNC(=O)C(=O)Nc2ccccc2OC)cc1	15%	-25%[11.5 µM]	-16%[11.5 µM]	-5
O=C(CN1C(=O)N/C(=C\c2cccn2-c2cccc(C(=O)O)c2)C1=O)Nc1cccc(Cl)c1	79µM*	.	.	.
Cc1cnc(NC(=O)c2cc(Oc3cnc(C(=O)N(C)C)nc3)c3cc(C)oc3c2)cn1	8%	.	.	.
CCc1ccc(NC(=O)c2ccc(F)c(S(=O)(=O)N3CCC4(CC3)OCCO4)c2)cc1	-6%	16µM*	-25%	0
N#Cc1ccc(-c2cccs2)nc1SCC(=O)Nc1cccc(C(F)(F)F)c1	6%	-32%	3%	82*
O=C1NC(=O)C(=Cc2ccc(-c3ccc(F)cc3)o2)S1	22µM*	-18%	-14%	.
Nc1ncnc2c1ncn2[C@H]1CCCO1	3%[57.5 µM]	.	.	.
CC(C)[N+](C)(C)CC(O)COc1cccc2ccccc12 (stereo not given)	8.9µM*	3%	-13%	6
CC(=O)N1c2nc(-c3ccco3)nn2C2(CCCCC2)[C@@H]2CCCC[C@@H]21	-18%	-1%	-8%	-4
C=C(C)C(=O)O[C@H]1CC2=CC(C/C(C)=C\[C@H]3OC(=O)C(=C)[C@H]13)OC2=O (stereo not given in full)	7%[29.8 µM]	.	.	.
CCCNC(=O)CCc1c(C)nc2nc(-c3cc(OC)cc(OC)c3)nn2c1C	-14%	6%	-23%	4
SMILES	NTMT1 inh	HTT prom inh	HTT-AS promoter	GPR32 ag
CC(C)OCCCNc1ncnc2sc3c(c12)CCCC3	50µM*	?	-39%	104*
O=C1N(Cc2ccccc2Cl)c2ccccc2C1(O)c1c[nH]c2ccccc12 (stereo not given)	0%	?	-39%	84*
N#CN1CCC[C@@H](n2nc(-c3ccc(Oc4ccc(F)cc4F)cc3)c(C(N)=O)c2N)C1	8%[57.5 µM]	.	.	.
COc1ccc(CNC(=O)C2CCN(C(=O)c3cnn(-c4ccccc4)c3-n3cccc3)CC2)cc1	89µM*	?	-44%	0
CC(=O)OC[C@@]12[C@H](O)C[C@@H](C)[C@]3(C[C@@H](c4ccoc4)OC3=O)[C@H]1C[C@H](O)C[C@]21CO1	7%[29.8 µM]	.	.	.
CCOc1ccc(CC(=O)NCCc2csc(-c3ccc(Cl)cc3)n2)cc1	13%	?	-26%	88*
Fc1cccc(CNc2ncnc3ccc(-c4ccc5c(c4)OCO5)cc23)c1	2%	.	.	.
O=C(COc1ccccc1F)Nc1ccc2nc(SCCOc3ccccc3)sc2c1	11%	-14%	-20%	99*
CCOc1ccc(-c2cc(CCCC(=O)NCCc3ccc(SC)cc3)no2)cc1	-1%	0.79µM*	-79%	17
Cc1cc(C)cc(NS(=O)(=O)c2ccc3[nH]cc(C(=O)NCc4ccco4)c(=O)c3c2)c1	11%	?	-58%	99*
CC1CCN(S(=O)(=O)c2cc(C(=O)NCCc3ccccc3)n(C)c2)CC1	-17%	-28%	-24%	-5
COc1ccc2nc(NC(=O)c3nc(S(=O)(=O)Cc4ccc(C)cc4)ncc3Cl)sc2c1	36%	-2%	-36%	0
Cc1cnc(-c2ccccc2C(F)(F)F)nc1NCc1ccc(-c2cccnc2)cc1	28%	.	.	.
O=C(Nc1cccc(Cc2ccccc2)n1)c1ccc(-c2cccc([N+](=O)[O-])c2)o1	-5%	.	.	.
Oc1cc(-c2nc(-c3ccccc3)[nH]c2-c2ccncc2)ccc1Cl	16%[57.5 µM]	?	-25%	.
c1cncc(CNc2ncnc3ccc(-c4cccnc4)cc23)c1	-4%[57.5 µM]	.	.	.
COc1ccc(Nc2cc(C)nc(-n3nc(C)cc3C)n2)cc1Cl	0%	13µM*	-75%	-17
COc1cc(-c2cn(C)c(=O)c3cnccc23)c(OC)cc1CN(C)C	6%	.	.	.
Cc1ccc(Nc2c(-c3ccc(C)o3)nc3cccc(C)n23)cc1	7.9µM*	10%	?	-21
COc1ccc(NC(=O)c2cnn3c(C)cc(C)nc23)cc1F	-1%	.	.	.
CS(=O)(=O)Nc1cccc(-c2cc(F)c(S(=O)(=O)N3CCN(S(=O)(=O)c4ccc5c(c4)OCCO5)CC3)cc2F)c1	18µM*	.	.	.
COc1ccccc1OC(C)C(=O)Nc1cccc(-c2nc3ccccc3s2)c1 (stereo not given)	?	8%	9%	-2
Cc1ccccc1-c1noc(-c2ccc(N3CCN(C)CC3)c([N+](=O)[O-])c2)n1	?	2.2µM*	-70%	-9
C[C@@H]1C(=O)O[C@H]2[C@H]1CC[C@@]1(C)C(=O)C=C[C@](C)(O)[C@H]21	10%[57.5 µM]	.	.	.
COc1cc(CNc2ccc3[nH]c(=O)[nH]c3c2)ccc1OCc1ccc(F)cc1Cl	?	-7%	-2%	11
O=C(Cn1c(=O)oc2cc(S(=O)(=O)NCc3ccccc3)ccc21)Nc1cccc(F)c1	23%	-31%	-34%	67*
